Results published in PubChem BioAssay AID1159580 (chemical genetic matrix, 2015).
“And” between values parts separate entries of the source, which are not always exact repeats. Equal values may be shown once. Among all 5,500 compounds or so, about 2,000 (36%) were called active. Not shown: some 18% with an inconclusive outcome. No stated cut-off is given here; in the data, active means normalized growth mostly below about 0.91 (no sharp cut-off); inconclusive means no clear call, values can overlap the other calls; inactive means mostly above about 0.92. Some of the results follow.

Test: chemical genetic growth profiling, strain panel (AID 1159580);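 further: tested at 20 µM; growth read once vehicle control cultures reached saturation at 30 °C; 1 = growth at the plate median or of vehicle wells; lower values mean less growth of the strain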
Conditions: S. cerevisiae deletion strains, growth OD

Measured: normalized growth

CCOC(=O)C1=C(C)NC(C)=C(C(=O)OC)C1c1cccc([N+](=O)[O-])c1 (stereo unspecified)
inactive: locus YAL013W, strain DEP1, hits give low values 1 and 0.987 | locus YAL021C, strain ccr4, hits give low values 0.996 | locus YAL026C, strain drs2, hits give low values 1.01 | locus YAL030W, strain snc1, hits give low values 0.997 | locus YBL061C, strain skt5, hits give low values 1 | locus YBR009C, strain hhf1, hits give low values 1.01 | locus YBR021W, strain FUR4, hits give low values 0.977 | locus YBR023C, strain chs3, hits give low values 0.999 | locus YBR171W, strain sec66, hits give low values 1.01 | locus YBR229C, strain ROT2, hits give low values 1.01 | locus YBR231C, strain swc5, hits give low values 0.999 | locus YBR279W, strain paf1, hits give low values 1.01 | locus YCL011C, strain gbp2, hits give low values 0.995 | locus YCL016C, strain dcc1, hits give low values 1.01 | locus YCL029C, strain bik1, hits give low values 1.01 | locus YCL061C, strain MRC1 (second series), hits give low values 0.985 | locus YCL061C, strain MRC1, hits give low values 1.01 | locus YCL069W, strain vba3, hits give low values 1.01 | locus YCR088W, strain abp1, hits give low values 1.01 | locus YDL005C, strain med2, hits give low values 1.01 | locus YDL035C, strain GPR1, hits give low values 1 | locus YDL040C, strain nat1, hits give low values 1 | locus YDL074C, strain BRE1, hits give low values 0.988 | locus YDL101C, strain DUN1, hits give low values 1 | locus YDL134C, strain PPH21, hits give low values 1 | locus YDL185W, strain tfp1, hits give low values 0.996 | locus YDL192W, strain arf1, hits give low values 1 | locus YDR001C, strain nth1, hits give low values 1.01 | locus YDR069C, strain doa4, hits give low values 1.01 | locus YDR101C, strain arx1, hits give low values 0.997 | locus YDR137W, strain rgp1, hits give low values 0.98 | locus YDR150W, strain NUM1, hits give low values 1 | locus YDR159W, strain sac3, hits give low values 1.01 | locus YDR162C, strain NBP2, hits give low values 0.945 | locus YDR195W, strain ref2 1.03 | locus YDR297W, strain sur2, hits give low values 1 | locus YDR318W, strain mcm21, hits give low values 1.02 | locus YDR334W, strain swr1, hits give low values 1.02 | locus YDR335W, strain msn5, hits give low values 1.02 | locus YDR363W, strain ESC2, hits give low values 1 | locus YDR388W, hits give low values 1.01 | locus YDR392W, strain spt3, hits give low values 0.946 | locus YDR502C, strain sam2, hits give low values 1 | locus YEL003W, strain gim4, hits give low values 1.01 | locus YEL037C, strain rad23, hits give low values 1.01 | locus YEL061C, strain CIN8 (second series), hits give low values 1.01 | locus YEL061C, strain CIN8, hits give low values 0.994 | locus YER002W, strain NOP16, hits give low values 0.933 | locus YER015W, strain faa2, hits give low values 1.02 | locus YER016W, strain bim1, hits give low values 1.01 | locus YER110C, hits give low values 1.01 | locus YER111C, strain swi4, hits give low values 1.02 | locus YER155C, strain BEM2 (second series), hits give low values 1.03 | locus YER155C, strain BEM2, hits give low values 0.997 | locus YER167W, strain BCK2, hits give low values 1 | locus YFR010W, strain ubp6, hits give low values 1.02 | locus YGL078C, strain dbp3, hits give low values 1.01 | locus YGL086W, strain mad1, hits give low values 1.02 | locus YGL167C, strain pmr1, hits give low values 1 | locus YGL173C, strain kem1, hits give low values 1.01 | locus YGL227W, strain vid30, hits give low values 1.01 | locus YGL240W, strain doc1, hits give low values 0.994 | locus YGL248W, strain PDE1, hits give low values 0.998 | locus YGL253W, strain hxk2, hits give low values 1 | locus YGR078C, strain PAC10, hits give low values 0.977 | locus YGR135W, strain pre9, hits give low values 0.977 | locus YGR229C, strain SMI1, hits give low values 0.961 and 1 | locus YGR252W, strain gcn5, hits give low values 1.02 | locus YHR013C, strain ard1, hits give low values 1.03 | locus YHR027C, strain rpn1, hits give low values 1.01 | locus YHR030C, strain SLT2, hits give low values 1.01 | locus YHR079C, strain IRE1 (second series), hits give low values 1 | locus YHR094C, strain hxt1, hits give low values 0.994 | locus YHR129C, strain ARP1, hits give low values 1.01 | locus YHR142W, strain chs7, hits give low values 0.976 | locus YHR200W, strain rpn10, hits give low values 1 | locus YIL066C, strain RNR3, hits give low values 1.02 | locus YIL073C, strain SPO22, hits give low values 1.04 | locus YIL125W, strain kgd1, hits give low values 0.999 | locus YIR030C, strain dcg1, hits give low values 0.999 | locus YJL092W, strain hpr5, hits give low values 1 | locus YJL095W, strain BCK1 (second series), hits give low values 1.01 | locus YJL095W, strain BCK1, hits give low values 0.994 | locus YJL115W, strain asf1, hits give low values 1.02 | locus YJL129C, strain trk1, hits give low values 0.992 | locus YJL134W, strain LCB3, hits give low values 1 | locus YJL154C, strain vps35, hits give low values 1.02 | locus YJL164C, strain tpk1, hits give low values 1.01 | locus YJL166W, strain qcr8, hits give low values 1.01 | locus YJL168C, strain set2, hits give low values 1.01 | locus YJL187C, strain SWE1 (second series), hits give low values 1.01
